Most compounds without a hit are left out; they make up all but 3.5% or so of the library.
MITF inh: blocks human microphthalmia-associated transcription factor; AlphaScreen MITF homodimerization, bead proximity signal; hit rate 0.91% among 650,000; inhibition, % at 2.6 µM; AID 1259374; O75030; in the data active = inhibition above about 50%;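 note: 0% = vehicle wells with protein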
Target sequence (O75030 whole entry, looked up): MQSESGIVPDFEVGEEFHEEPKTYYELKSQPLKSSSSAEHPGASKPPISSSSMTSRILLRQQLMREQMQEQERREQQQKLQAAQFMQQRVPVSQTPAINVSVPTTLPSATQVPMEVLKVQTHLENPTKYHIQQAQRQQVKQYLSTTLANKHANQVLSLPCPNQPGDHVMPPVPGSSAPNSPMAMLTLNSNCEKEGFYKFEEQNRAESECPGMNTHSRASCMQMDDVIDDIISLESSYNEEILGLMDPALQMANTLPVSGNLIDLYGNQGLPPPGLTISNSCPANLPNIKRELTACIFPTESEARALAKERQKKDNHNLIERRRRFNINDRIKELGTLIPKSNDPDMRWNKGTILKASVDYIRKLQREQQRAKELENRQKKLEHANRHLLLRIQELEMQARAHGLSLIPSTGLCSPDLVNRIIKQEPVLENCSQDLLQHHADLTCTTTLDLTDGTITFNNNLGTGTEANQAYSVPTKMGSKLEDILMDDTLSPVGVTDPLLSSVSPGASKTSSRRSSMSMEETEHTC
TEAD-YAP inh: TEAD-YAP interaction inhibition; HEK-TIYL cells, TEAD-Gal4/YAP UAS-luciferase luminescence; inhibition, % at 9.12 µM; hit rate 1.4% among 640,000; AID 1259422; in the data active = inhibition above about 32%;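 note: 0% = median of test compound wells and 100% = reference inhibitor wells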
FBW7 act: activators of human E3 ligase FBW7 | Q969H0 | AlphaScreen FBW7–phospho-cyclin E peptide binding, activator screen | normalized activity (activation), % at 26.1 µM | hit rate 0.13% among 650,000 | AID 1259310; in the data active = normalized activity above about 1.9%;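 note: purified mutant Fbw7 with reduced substrate affinity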
GPR151 ag: activators of human GPR151; hit rate 1% among 650,000; Q8TDV0; PathHunter beta-arrestin GPR151 cells, luminescence; activation, % at 11.2 µM; in the data active = activation above about 4.9%;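 note: 0% = median of compound wells and 100% = cells with positive control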
MITF confirm: human MITF inhibition, confirmation; AID 1259372; inhibition, % at 2.6 µM; hit rate 16% among 4,700; AlphaScreen MITF homodimerization, biotin/His-MITF beads; shares compounds with MITF inh;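 active = inhibition above a cutoff derived from the DMSO control wells, cut at about 28% in these data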;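 note: 0% = MITF dimer wells with DMSO only; inhibitors lower the bead chemiluminescence by keeping MITF from dimerizing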
AlphaScreen DR: AlphaScreen optical interference, dose response counter-screen. hit rate 6% among 480. AlphaScreen optical interference counterscreen, cell-free. IC50, µM. shares compounds with MITF inh; call rule not given here
AlphaScreen intf2: counter-screen: compounds optically interfering with AlphaScreen. shares compounds with MITF inh. LysRS AlphaScreen counterscreen, signal interference, triplicate. inhibition, % at 2.6 µM. hit rate 7.6% among 4,700. AID 1259376;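 active = inhibition above a cutoff derived from the DMSO control wells, cut at about 30% in these data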
An asterisk follows results filed as active; . = not tested or not shown.

SMILES	MITF inh	TEAD-YAP inh	FBW7 act	GPR151 ag	MITF confirm	AlphaScreen intf2	others
COc1cc(CN(C)CCc2ccccn2)cc(OC)c1OC	74*	3	0	0	12	19
CCOc1ccc(C=Nc2ccc(C(=O)O)cc2)c(O)c1	14	-13	0	-1	.	.
CCc1ccc(NS(=O)(=O)c2ccc(C)cc2)cc1	4	6	0	2	.	.
COC(=O)c1ccccc1NC(=O)CSc1nc2ccccc2c(=O)[nH]1	2	5	0	0	.	.
COc1ccc(C(=O)N2CCN(Cc3cc(OC)c(O)c(OC)c3)CC2)cc1OC	37	2	0	1	.	.
O=C(Nc1ccccc1C(=O)O)c1cncc(Br)c1	57*	-9	0	-4	11	14
CC(NC(=O)CN(C)CC(=O)Nc1ccccc1Br)c1ccccc1 (stereo unspecified)	66*	-1	0	0	-25	1
Cc1c(NC(=S)NC(=O)/C=C/c2ccco2)cccc1C(=O)O	67*	0	0	1	60*	23	AlphaScreen DR=>6.5
C/C(=N\NC(=O)c1cccc(Cl)c1)c1ccc([N+](=O)[O-])o1	19	-13	1	-1	.	.
O=C1NC(c2ccccc2)=C([N+](=O)[O-])C(c2cccc(F)c2)N1 (stereo unspecified)	76*	12	0	2	-5	-8
CC1CCCN(C(=O)C2CCN(Cc3cccc(Br)c3)CC2)C1 (stereo unspecified)	62*	6	1	0	-7	-2
CC(C)N(C)CCOC(=O)/C=C/c1ccco1	59*	-2	-1	-1	62*	7	AlphaScreen DR=>6.5
CCOC(=O)c1c(NC(=O)COc2ccc(-c3ccccc3)cc2)sc2c1CCC(C)C2 (stereo unspecified)	7	0	0	0	.	.
Cc1cccc(NC(=O)C2C3C=CC(C4CC34)C2C(=O)O)c1C (stereo unspecified)	55*	5	0	4	17	15
O=C(CN1C(=O)c2ccccc2C1=O)NNC(=O)c1cc2c(s1)CCCC2	-4	-8	0	0	.	.
COc1ccc2c(c1)CC(C(=O)Nc1nc3ccc(-c4cn[nH]c4)cc3s1)CO2 (stereo unspecified)	14	20	1	-1	.	.
O=C(NCC1CCCN(S(=O)(=O)/C=C/c2ccccc2)C1)c1cc2ccccc2[nH]1 (stereo unspecified)	-14	4	0	-1	.	.
c1ccc2c(CN3CCN(Cc4ccncc4)CC3)cccc2c1	55*	-1	0	-1	2	2
O=C(c1csc(Nc2cccc3ccccc23)n1)N1CCCC1	77*	8	1	-1	-5	13
Cc1ccc(N=C2NC(=O)CC(C(=O)Nc3ccc(Cl)cc3)S2)cc1C (stereo unspecified)	78*	6	0	1	9	6
COC(=O)c1cc(N2C(=O)C3C4C=CC(C4=C(C)C)C3C2=O)ccc1Cl (stereo unspecified)	4	3	0	-1	.	.
CCOCCCNC(=S)N1CCC(NC(=O)c2ccc(C)cc2)CC1	1	-1	0	1	.	.
COc1ccc(-n2nnnc2SCC(=O)Nc2ccc(NC(C)=O)cc2)cc1OC	-1	7	0	2	.	.
CN(C)CCNC(=S)N1CCN(S(=O)(=O)c2ccccc2[N+](=O)[O-])CC1	73*	7	0	4	-2	9
O=C(c1ccc(C(=O)n2nnc3ccccc32)cc1)n1nnc2ccccc21	3	-8	0	-1	.	.
SMILES	MITF inh	TEAD-YAP inh	FBW7 act	GPR151 ag	MITF confirm	AlphaScreen intf2	others
c1ccc2sc(NCCN3CCCC3)nc2c1	3	-32	0	0	.	.
CCCc1nc2ccccc2c(NC(=O)CN(C)CCc2ccc(OC)c(OC)c2)c1CC	70*	7	0	3	7	-1
COC(=O)[C@@H]1CCCN1Cc1ccc2c(c1)CN(Cc1ccc3c(c1)OCCO3)CCO2	16	0	0	-1	.	.
COc1ccc(/C=C2\C=C(c3ccccc3)N(c3cccnc3)C2=O)cc1Br	0	-10	0	0	.	.
CCOC(=O)c1ccc(NC(=O)c2sc(NC(=O)c3cc(OC)c(OC)c(OC)c3)c(C(=O)OCC)c2C)cc1	4	8	0	1	.	.
COc1ccc(CN2CCCC(C(=O)N3CCCC3)C2)c(OC)c1 (stereo unspecified)	54*	8	0	-1	-15	-3
Brc1ccc(CSc2nnnn2-c2ccccc2)cc1	-3	-1	0	0	.	.
COc1cccc(CN2CCC(N3CC(C)OC(C)C3)CC2)c1OC (stereo unspecified)	87*	-5	0	1	-22	-3
Cc1nccn1CCC(=O)N1CCc2c([nH]c3ccccc23)C1c1ccccc1F (stereo unspecified)	5	-15	0	1	.	.
CCOC(=O)C1CCN(C(=O)/C=C/c2ccc(F)cc2)CC1	71*	-36	0	0	1	-2
CCOC(=O)N1CCN(Cc2ccc3c(c2)CN(C(=O)C2CNC(=O)C2)CCO3)CC1 (stereo unspecified)	61*	1	0	2	17	14
COc1ccc(C)cc1S(=O)(=O)N1CCCC(C(N)=O)C1 (stereo unspecified)	6	1	0	0	.	.
COc1cc(CN2CCN(CCO)CC2)cc([N+](=O)[O-])c1O	75*	5	0	-2	-1	2
Cc1cc(OCCOCCN2CCN(C)CC2)cc(C(C)C)c1	32	4	0	0	.	.
Cc1cc(Br)ccc1OCCOCCNC(C)(C)C	63*	6	0	-2	4	-1
O=C(COC(=O)c1cccc(OC(F)F)c1)c1ccc(F)cc1	11	-4	0	-1	.	.
O=C1N[C@@H](Cc2ccccc2)C(=O)N2CCN(C(=O)NCc3ccccc3)C[C@H]12	77*	8	0	0	74*	-7	AlphaScreen DR=>6.5
COc1cc(/C=C/C(=O)OCC(=O)Nc2ccc([N+](=O)[O-])cc2C#N)ccc1O	72*	10	1	-1	1	5
O=C(CCl)Nc1ccc2[nH]c(=O)[nH]c2c1	-9	-6	0	0	.	.
NC(=O)C1(N2CCCCC2)CCN(C(=S)Nc2ccc(F)cc2)CC1	2	13	0	-1	.	.
COc1cc(-c2nc(C(N)=O)c3[nH]c(=O)n(-c4ccc(Cl)cc4)c3n2)ccc1O	-5	1	1	-1	.	.
CCCNc1nc(-c2c(C)nn(C)c2C)nc2c1ncn2-c1ccsc1	0	23	0	-1	.	.
O=C(c1cn(-c2ccccc2)nc1C12CC3CC(CC(C3)C1)C2)N1CCOCC1	59*	-3	0	0	3	11
O=C(Nc1ccc(-c2cn3ccccc3n2)cc1)c1ccccc1	19	-25	1	-6	.	.
Cc1ccc(Cn2c(CN3CCC(C)CC3)nc3c2c(=O)n(C)c(=O)n3C)cc1	-1	-7	0	2	.	.
CC1CN(c2nc(-c3ccc(C(C)(C)C)cc3)nc3ccccc23)CC(C)O1 (stereo unspecified)	12	30	0	2	.	.
CC1CCN(Cc2c(O)ccc3c4c(c(=O)oc23)CCCC4)CC1	-1	-3	0	-1	.	.
